In PubChem BioAssay (NCI):
The panel holds about 79,000 compounds, 15% with a hit somewhere; the sample as a whole holds those more often. Unmarked numbers belong to inactive results. The source made the active and inactive calls. No stated cut-off is given here; in the data, active means growth inhibition above about 70%; inactive means the rest.

Test: NCI Yeast Anticancer Drug Screen. Data for the mec2-1 strain (AID 157)
Conditions: S. cerevisiae mec2-1 strain, at 50.0 µM, hits give high values
Summary of the method: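 Growth inhibition is read against vehicle-treated controls after compound exposure of the mec2-1 yeast strain, which is defective in DNA damage repair or cell cycle control.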

Point of comparison: `CC[P+](C)(Cc1ccccc1)c1ccccc1` (stereo not given), growth inhibition 1.6%. Against it:
- FC(F)(F)c1ccc(C=NC23CC4CC(CC(C4)C2)C3)cc1 — lower, -9%
- CCOc1ccc(NC(=O)C2=C(C)NC(C)=C(C(=O)Nc3ccc(OCC)cc3)C2c2ccc(O)c(OC)c2)cc1 — higher, 3%
- O=c1cccc(CCc2ccccc2)[nH]1 — lower, -9.35%
- OC(C1CCCCC1)(C1CCC2(CCCCC2)CC1)C1CCCC2CCCCC21 (stereo not given) — higher, 5%
- O=C(CCc1ccccc1)NC(=S)Nc1cccc([N+](=O)[O-])c1 — higher, 25.9%
- Cc1ccc(-n2cc(-c3ccc(Cl)cc3)c3c2N=CN2NC(c4cccs4)=NC32)cc1 (stereo not given) — lower, -5.8%
- COC(=O)C(N)Cc1ccc(OC)cc1 (stereo not given) — lower, -9.25%
- Oc1c(/N=N/C(=S)NCCCN2CCN(CCCNC(=S)/N=N/c3[nH]c4ccccc4c3O)CC2)[nH]c2ccccc12 — higher, 6.45%
- NCCO — lower, 1.15%
- Oc1ccccc1C=Nc1ccccc1 — higher, 1.95%
- O=C(/C=C/c1ccco1)c1ccc(O)c(C(=O)O)c1 — lower, -1.25%
- Cc1ccc(NC(=O)C(=O)CC(=O)c2c(C)n([O-])c3ccccc3[n+]2=O)cc1 — higher, 6.95%
- CCOC(=O)C/C(C)=N\NC(N)=O — higher, 42.5%
- COc1cc(NCCNCC(C)(C)C)c2ncccc2c1 — higher, 18.7%
- CCNS(=O)(=O)c1ccccc1 — lower, -29.2%
- COC(=O)/C=C/c1ccc2c(c1)CCCC2 — higher, 15.1%
- Cc1ccc(C(=O)Oc2ccccc2)cc1N=NN(C)C — lower, -49%
- Cc1ccc2c(c1)nc(N)n[n+]2[O-] — lower, -14.7%
- Nc1ccc2c(c1)Cc1cc(O)ccc1-2 — lower, -8.75%
- [O-]/[N+]1=[N+](\[O-])c2ccccc2CCCc2ccccc21 — lower, -7.3%
- O=S1OC(c2ccccc2)C(c2ccccc2)O1 (stereo not given) — lower, -10.5%
- O=C1c2ccccc2C(=O)N1CNc1cccc(Cl)c1 — higher, 13.2%
- Cc1cccc(NC(=O)c2c(Cl)c(Cl)c(Cl)c(Cl)c2C(=O)O)c1C — higher, 2%
- NC1=CCNN1 — lower, -21.9%
- Cc1cc(Cl)c(O)c(-c2cc(-c3ccc([N+](=O)[O-])cc3)c3c(N)[nH]c(=O)nc3n2)c1 — lower, -4.65%
- CS/C(=C/c1ccc2ccccc2[n+]1C)N1CCN(C)CC1 — lower, -1.25%
- O=C(O)/C=C/c1c(Cl)cccc1Cl — lower, -8.05%
- [Cl][Pt+2][Cl].[NH-]c1ccccc1F.[NH-]c1ccccc1F — higher, 32.9%
- CN(C)c1c2c(oc(=O)c1Cl)-c1ccccc1OCC2 — lower, -12.8%
- CN1NC(=O)CC1c1ccccc1 (stereo not given) — lower, -3.65%
- O=C(Nc1ccccc1)OC1CCCC12CC2 (stereo not given) — higher, 4.9%
- CC1(C)CC(N(CCO)CCO)CC(C)(C)N1O — lower, -2.8%
- N#C/C(c1ccccc1)=[N+](/[O-])O — lower, -4.9%
- N=C(CN1CCCCC1)N1CCCCC1 — lower, -15.3%
- N#CC(c1ccccc1)[N+](=O)[O-] (stereo not given) — lower, -5.05%
- NCCNCCCCCCNC(=O)c1cccc2cc3ccccc3nc12 — lower, -25.4%
- O=[N+]([O-])c1ccc(OC(=S)Oc2ccc([N+](=O)[O-])cc2)cc1 — lower, -16.7%

In the case of `OC(CC1=NCCS1)(c1ccccc1)c1ccccc1`, the growth inhibition is reported as 98.8% (active).
In the case of `O=c1c(Cl)cc(Cl)cn1S(=O)(=O)c1ccc([N+](=O)[O-])cc1`, the growth inhibition is reported as 95.3% (active).

Test: NCI Yeast Anticancer Drug Screen. Data for the sgs1 mgt1 strain (AID 161);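 further: 0% = growth of cultures given vehicle only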
Conditions: S. cerevisiae sgs1 mgt1 strain, at 50.0 µM, hits give high values
Summary of the method: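 Growth of a repair-deficient yeast mutant was monitored after compound treatment and expressed as inhibition relative to vehicle-treated cultures.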

Point of comparison: `O=c1cccc(CCc2ccccc2)[nH]1`, growth inhibition -9.6%. Against it:
- FC(F)(F)c1ccc(C=NC23CC4CC(CC(C4)C2)C3)cc1 — lower, -16.2%
- CCOc1ccc(NC(=O)C2=C(C)NC(C)=C(C(=O)Nc3ccc(OCC)cc3)C2c2ccc(O)c(OC)c2)cc1 — lower, -14.8%
- OC(C1CCCCC1)(C1CCC2(CCCCC2)CC1)C1CCCC2CCCCC21 (stereo not given) — higher, 30.9%
- O=C(CCc1ccccc1)NC(=S)Nc1cccc([N+](=O)[O-])c1 — higher, 53.5%
- Cc1ccc(-n2cc(-c3ccc(Cl)cc3)c3c2N=CN2NC(c4cccs4)=NC32)cc1 (stereo not given) — lower, -18.9%
- COC(=O)C(N)Cc1ccc(OC)cc1 (stereo not given) — higher, 8.1%
- Oc1c(/N=N/C(=S)NCCCN2CCN(CCCNC(=S)/N=N/c3[nH]c4ccccc4c3O)CC2)[nH]c2ccccc12 — higher, 20.6%
- NCCO — lower, -11.8%
- Oc1ccccc1C=Nc1ccccc1 — higher, 0%
- O=C(/C=C/c1ccco1)c1ccc(O)c(C(=O)O)c1 — higher, -1%
- Cc1ccc(NC(=O)C(=O)CC(=O)c2c(C)n([O-])c3ccccc3[n+]2=O)cc1 — higher, -6.5%
- CCOC(=O)C/C(C)=N\NC(N)=O — higher, 44.8%
- COc1cc(NCCNCC(C)(C)C)c2ncccc2c1 — higher, 22.1%
- CCNS(=O)(=O)c1ccccc1 — higher, -2.7%
- COC(=O)/C=C/c1ccc2c(c1)CCCC2 — higher, 10.6%
- Cc1ccc(C(=O)Oc2ccccc2)cc1N=NN(C)C — lower, -56.8%
- CC[P+](C)(Cc1ccccc1)c1ccccc1 (stereo not given) — higher, 22.1%
- Cc1ccc2c(c1)nc(N)n[n+]2[O-] — higher, -3.4%
- Nc1ccc2c(c1)Cc1cc(O)ccc1-2 — higher, 1.45%
- [O-]/[N+]1=[N+](\[O-])c2ccccc2CCCc2ccccc21 — higher, -2.6%
- O=S1OC(c2ccccc2)C(c2ccccc2)O1 (stereo not given) — higher, -4.55%
- O=C1c2ccccc2C(=O)N1CNc1cccc(Cl)c1 — higher, 9.45%
- Cc1cccc(NC(=O)c2c(Cl)c(Cl)c(Cl)c(Cl)c2C(=O)O)c1C — higher, 2.6%
- NC1=CCNN1 — higher, 4.1%
- Cc1cc(Cl)c(O)c(-c2cc(-c3ccc([N+](=O)[O-])cc3)c3c(N)[nH]c(=O)nc3n2)c1 — higher, 35.5%
- CS/C(=C/c1ccc2ccccc2[n+]1C)N1CCN(C)CC1 — higher, -8.15%
- O=C(O)/C=C/c1c(Cl)cccc1Cl — lower, -11.9%
- [Cl][Pt+2][Cl].[NH-]c1ccccc1F.[NH-]c1ccccc1F — lower, -14.8%
- CN(C)c1c2c(oc(=O)c1Cl)-c1ccccc1OCC2 — lower, -10.4%
- CN1NC(=O)CC1c1ccccc1 (stereo not given) — lower, -10.8%
- O=C(Nc1ccccc1)OC1CCCC12CC2 (stereo not given) — lower, -16.1%
- CC1(C)CC(N(CCO)CCO)CC(C)(C)N1O — higher, 11.4%
- N#C/C(c1ccccc1)=[N+](/[O-])O — higher, 2.5%
- N=C(CN1CCCCC1)N1CCCCC1 — higher, -5.15%
- N#CC(c1ccccc1)[N+](=O)[O-] (stereo not given) — higher, -2.45%
- NCCNCCCCCCNC(=O)c1cccc2cc3ccccc3nc12 — lower, -30.1%
- O=[N+]([O-])c1ccc(OC(=S)Oc2ccc([N+](=O)[O-])cc2)cc1 — higher, 2.9%

In the case of `OC(CC1=NCCS1)(c1ccccc1)c1ccccc1`, the growth inhibition is reported as 96.8% (active).
With `O=c1c(Cl)cc(Cl)cn1S(=O)(=O)c1ccc([N+](=O)[O-])cc1` the growth inhibition was 98.9% (active).
